Shiga toxin inh – Shiga toxin inhibition; Vero cells, Shiga toxin protein synthesis inhibition reporter; 9.2% of 290,000 active; AID 2315; inhibition, % at 38.7 µM; in the data active = inhibition mostly above about 28%, no sharp cut-off; inactive = mostly below about 43%
Pf growth 96h – P. falciparum growth inhibition at 96 hour, primary screen for plastid delayed-death inhibitors. 6.9% of 320,000 active. Potency, µM (titrated, usually from 28.7 µM), most hits filed as inhibitors. P. falciparum luciferase reporter growth, 96 h
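Erythrocytes infected with luciferase-expressing P. falciparum were dispensed at 2% hematocrit and 0.05% parasitemia (final), then incubated with compounds 96 hours at 37 C in 5% CO2. Luminescence after detection reagent addition reported growth.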
Pf growth 48h – inhibits P. falciparum growth in the first generation, 48 h. P. falciparum luciferase growth in erythrocytes, 48 h. Potency, µM (top dose mostly 28.7 µM), actives largely listed as inhibitors. 5.9% of 310,000 active. AID 504832
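Parasite viability was followed by luminescence of a genomically integrated firefly luciferase. Cultures held 0.1% parasitemia at 2% hematocrit (final), incubated under 5% CO2 at 37 C.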
HCMV antiviral – blocks human cytomegalovirus replication; 4.5% of 410,000 active; AID 1259415; HFF cells, HCMV-luciferase reporter, 72 h; stronger effect = lower value; activity change, negative = inhibition, % at 57.5 µM; in the data active = activity change below about -60%; inconclusive = no clear call, values can overlap the other calls; inactive = above about -39%
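After 16 h attachment at 37C, HFF cells received test compound and HCMV-luciferase (1 PFU/cell); reporter luminescence read 72 h later, data normalized against buffer-only and known inhibitor Salinomycin.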
CHX counter – counter-screen hit for Shiga toxin inhibitors, cycloheximide; cell reporter, cycloheximide protein synthesis inhibition counterscreen; max response, %; 12% of 300,000 active; in the data active = max response mostly above about 13%, no sharp cut-off; inactive = mostly below about 14%; also: read at 38.3 µM for the half of the compounds with a filed dose
Large screens that a line does not name were inactive; ! = not confirmed by another sample. Hits are enriched below; roughly 20% of the tested compounds scored in any of these assays. Unless noted, calls follow the shape of the dose curve; as a rule, active = well fitted inhibition curve with a large enough effect; inconclusive = small, poorly fitted or top-dose-only effect, or another doubt; inactive = no such curve, though single readings can be large or run the other way.

CCN1/C(=C\C(C)=O)Sc2ccc(OC)cc21	none (no result: Pf growth 48h, HCMV antiviral)
COc1cc(SC)ccc1C(=O)Nc1ccncc1	HCMV antiviral inconclusive, CHX counter 33
C[C@H]1C[C@@H](C)C(=O)[C@@H]([C@H](O)CC2CC(=O)NC(=O)C2)C1	Pf growth 96h inconclusive, Pf growth 48h 0.033µM, HCMV antiviral -107
COCCCNC(=O)Cn1c(=O)n(CCCC(=O)NCc2ccc(C)cc2)c(=O)c2ccccc21	none (no result: Shiga toxin inh, Pf growth 96h, Pf growth 48h, CHX counter)
Cc1ccccc1CNC(=O)C1CCCN(c2nnc(C)c3c(C)n(-c4ccccc4)nc23)C1 (configuration not stated)	Pf growth 48h inconclusive, HCMV antiviral -101
CCC(=O)Nc1ccc(NC(=O)c2oc3ccccc3c2C)cc1	Pf growth 96h inconclusive, CHX counter 10
CCCCNC(=S)Nc1ccccc1Cc1ccccc1	Pf growth 96h inconclusive, Pf growth 48h inconclusive, HCMV antiviral inconclusive
Cn1cc(CN2CCC(C(O)c3cccs3)CC2)c(-c2cccc(Cl)c2)n1 (configuration not stated)	Pf growth 96h inconclusive, Pf growth 48h 9.28µM
Cn1c(=O)c2c(nc(CN3CCN(Cc4ccccc4)CC3)n2Cc2ccc(F)cc2)n(C)c1=O	Pf growth 96h inconclusive, Pf growth 48h 7.4µM
COCCSc1nnc(NC(=O)c2ccco2)s1	Pf growth 96h inconclusive, CHX counter 20
CC(C)CCn1c(CN2CCN(C(=O)c3ccco3)CC2)nc2c1c(=O)n(C)c(=O)n2C	Pf growth 96h 6.6µM (no result: Pf growth 48h)
COc1ccc(C(C)(C)C)cc1NC(=O)C1CC(=O)N(C2CCCC2)C1 (configuration not stated)	none (no result: Shiga toxin inh, Pf growth 96h, Pf growth 48h, CHX counter)
COc1ccc(COC(=O)c2ccc(Cl)c(S(=O)(=O)N3CC(C)OC(C)C3)c2)cc1 (configuration not stated)	Pf growth 96h 6.6µM, Pf growth 48h 4.7µM (no result: Shiga toxin inh, CHX counter)
COc1ccccc1NC(=O)c1ccc(CN(c2cc(Cl)ccc2C)S(=O)(=O)c2ccccc2)cc1	Pf growth 96h inconclusive, Pf growth 48h inconclusive
Cc1ccnc(NC(=O)c2oc3ccccc3c2C)c1	none (no result: Shiga toxin inh, CHX counter)
CCCOc1ncnc2c1sc1nc3c(cc12)COC(C)(C)C3	none
CCOCCOc1cc(NCc2ccccc2)c2ncn(C(C)C)c2c1	none (no result: Shiga toxin inh, Pf growth 96h, Pf growth 48h, CHX counter)
O=C(C1COc2ccccc2O1)N1CCCCC1 (configuration not stated)	none (no result: Shiga toxin inh, CHX counter)
N#C/C(=C\c1ccc(O)cc1)C(=O)O	HCMV antiviral -73.5! (no result: Shiga toxin inh, Pf growth 96h, Pf growth 48h, CHX counter)
O=C(NNC(=O)c1ccccc1Br)c1ccc(SCC2CCCO2)c([N+](=O)[O-])c1 (configuration not stated)	none
O=S(=O)(NC1CCCCCC1)c1cccc2cccnc12	Pf growth 96h 5.2µM
COc1ccnc(Oc2ccccc2)c1C(=O)N/C=N/OCc1ccccc1F	none
CC(=O)N1c2ccc(S(=O)(=O)N3CCC(C(=O)N4CCN(c5cccc(C(F)(F)F)c5)CC4)CC3)cc2CC1C (configuration not stated)	Pf growth 48h inconclusive, HCMV antiviral -66
COc1ccc(S(=O)(=O)N2CCOCC2)cc1NC(=O)CSc1ncccn1	none (no result: Shiga toxin inh, Pf growth 96h, Pf growth 48h, CHX counter)
CC(=O)N1c2ccc(S(=O)(=O)N3CCCC(C(=O)N4CCCCC4)C3)cc2CC1C (configuration not stated)	Pf growth 96h 10µM, Pf growth 48h inconclusive
O=C(NCc1ccccc1)[C@@H]1C[C@H]1[C@@H](NP(=O)(c1ccccc1)c1ccccc1)c1ccccc1	Pf growth 96h 15µM, Pf growth 48h inconclusive
CCCn1c(=O)sc2cc(NC(=O)c3ccccc3OCC)ccc21	none (no result: Shiga toxin inh, Pf growth 96h, Pf growth 48h, CHX counter)
O=C1NC(c2cccc3ccccc23)Nc2ccccc21 (configuration not stated)	HCMV antiviral -69.0 (no result: Shiga toxin inh, Pf growth 96h, Pf growth 48h, CHX counter)
C=CCNC(=S)N1CCN(c2cc3c(cc2F)c(=O)c(C(=O)O)cn3CC)CC1	Pf growth 96h 2.33µM, Pf growth 48h inconclusive
CC(C)CCn1c(CN2CCN(Cc3ccccc3)CC2)nc2c1c(=O)n(C)c(=O)n2C	Pf growth 96h inconclusive, Pf growth 48h 4.7µM
COc1cccc(/C=C/C(=O)OCC(=O)Nc2cccc(S(=O)(=O)N(C)C)c2)c1	Pf growth 96h inconclusive, CHX counter 15
C/C(=N\OCC(=O)Nc1nc2ccccc2s1)c1ccccc1	none
CCOC(=O)c1ccccc1NC(=O)N1CCOc2ccc(Cl)cc21	HCMV antiviral -60.6 (no result: Shiga toxin inh, Pf growth 96h, Pf growth 48h, CHX counter)
COC(=O)c1ccc(C(=O)OC)c(NC(=O)Nc2ccc3c(c2)OCO3)c1	Shiga toxin inh 62, CHX counter 25 (no result: Pf growth 96h)
COc1ccc(-n2nc(C(=O)NCC(=O)NCCCN3CC(C)CC(C)C3)c3ccccc3c2=O)cc1Cl (configuration not stated)	Pf growth 48h 6.57µM
C=C(C)CCC(C)N1CCC(n2nccc2NC(=O)CCOc2ccccc2)CC1 (configuration not stated)	Pf growth 96h inconclusive, HCMV antiviral -89.2
CCCCOc1ccc(C(=O)NCCc2csc(-c3ccc(OC)cc3)n2)cc1	HCMV antiviral -61 (no result: Shiga toxin inh, Pf growth 96h, Pf growth 48h, CHX counter)
CCCCCCNC(=O)N[C@@H](Cc1ccc(O)cc1)C(=O)NCCC[C@H]1CN2C(=NC[C@H]2C)N1CC1CCC1	Shiga toxin inh 40, Pf growth 96h 3.3µM, Pf growth 48h 9.3µM (no result: HCMV antiviral)
Cn1c(=O)c2sccc2n2c(CCCC(=O)Nc3ccc(F)cc3F)nnc12	none
Cc1csc(-c2coc3cc(O)cc(C)c3c2=O)n1	Shiga toxin inh 107.7, CHX counter 30.5
CC1Cc2cc(S(=O)(=O)N3CCCC(C(=O)N4CCCCC4)C3)ccc2N1C(=O)C1CC1 (configuration not stated)	Pf growth 96h 13µM, Pf growth 48h 13µM
Cc1ncc([N+](=O)[O-])n1CCOC(=O)C12CC3CC(CC(C3)C1)C2	none
Cc1cc(C(=O)NC2CCCCC2)c(C)n1-c1ccc(F)cc1	Shiga toxin inh 77.2, CHX counter 46.1
CN(C)Cc1csc(NC(=O)Nc2ccccc2Oc2ccccc2)n1	HCMV antiviral -75 (no result: Shiga toxin inh, Pf growth 96h, Pf growth 48h, CHX counter)
COc1ccccc1C1C(C(=O)c2cc3ccccc3o2)=C(O)C(=O)N1CCN1CCOCC1 (configuration not stated)	Pf growth 96h inconclusive (no result: Pf growth 48h)
CCCOc1c(Cl)cc(C(=O)Nc2ccc3c(c2)OCO3)cc1OCC	Pf growth 96h inconclusive (no result: Pf growth 48h)
COC(=O)CCC(=O)OC1(C)C(=O)C2=CN(CC(C)C)C(c3ccc(OC)cc3)=CC2=C(Br)C1=O (configuration not stated)	Pf growth 96h 13µM, Pf growth 48h inconclusive (no result: HCMV antiviral)
CN(C)CCNc1oc(COc2ccc(-c3ccccc3)cc2)nc1C#N	Pf growth 48h inconclusive (no result: Pf growth 96h)
COc1ccc(OC)c(-n2c(SC)nnc2-c2c[nH]c3ccccc23)c1	Pf growth 96h 4.1µM (no result: Pf growth 48h)
Cc1cc(C)c(C#N)c(N2CCCC(C(N)=O)C2)n1 (configuration not stated)	Pf growth 96h 12µM
CC(C)(C)c1ccc(C(=O)C2CCCN(C(=O)C3CCOCC3)C2)cc1 (configuration not stated)	Pf growth 48h 5.86µM
Cc1ccc(Cn2c(CNS(=O)(=O)c3c(C)cc(C)cc3C)nc3cccnc32)cc1	none (no result: Shiga toxin inh, Pf growth 96h, Pf growth 48h, CHX counter)
CCc1nnc(NC(=O)c2ccc3c(=O)n4c(nc3c2)CCCCC4)s1	none
CCOc1cc(C#N)ccc1OCC(=O)NNC(=O)CC1CCS(=O)(=O)C1 (configuration not stated)	none (no result: Shiga toxin inh, CHX counter)
C=CC1=C2C=C(C3CC3)N(CCCN(CC)CC)C=C2C(=O)C(C)(OC(=O)c2ccco2)C1=O (configuration not stated)	none (no result: Shiga toxin inh, Pf growth 96h, Pf growth 48h, CHX counter)
